Rin1-Abl PPI inh: inhibitors of Rin1-Abl protein binding, primary screen, biochemical, TR-FRET | Tyrosine-protein kinase ABL1 (Homo sapiens) + Ras and Rab interactor 1 (Homo sapiens), … | inhibition, % at 7.35 µM | actives 0.4% (n = 360,000) | AID 588664, 2011; in the data active means inhibition above about 5%, passing the limit was not always enough
Target sequence (P00519 whole entry, looked up): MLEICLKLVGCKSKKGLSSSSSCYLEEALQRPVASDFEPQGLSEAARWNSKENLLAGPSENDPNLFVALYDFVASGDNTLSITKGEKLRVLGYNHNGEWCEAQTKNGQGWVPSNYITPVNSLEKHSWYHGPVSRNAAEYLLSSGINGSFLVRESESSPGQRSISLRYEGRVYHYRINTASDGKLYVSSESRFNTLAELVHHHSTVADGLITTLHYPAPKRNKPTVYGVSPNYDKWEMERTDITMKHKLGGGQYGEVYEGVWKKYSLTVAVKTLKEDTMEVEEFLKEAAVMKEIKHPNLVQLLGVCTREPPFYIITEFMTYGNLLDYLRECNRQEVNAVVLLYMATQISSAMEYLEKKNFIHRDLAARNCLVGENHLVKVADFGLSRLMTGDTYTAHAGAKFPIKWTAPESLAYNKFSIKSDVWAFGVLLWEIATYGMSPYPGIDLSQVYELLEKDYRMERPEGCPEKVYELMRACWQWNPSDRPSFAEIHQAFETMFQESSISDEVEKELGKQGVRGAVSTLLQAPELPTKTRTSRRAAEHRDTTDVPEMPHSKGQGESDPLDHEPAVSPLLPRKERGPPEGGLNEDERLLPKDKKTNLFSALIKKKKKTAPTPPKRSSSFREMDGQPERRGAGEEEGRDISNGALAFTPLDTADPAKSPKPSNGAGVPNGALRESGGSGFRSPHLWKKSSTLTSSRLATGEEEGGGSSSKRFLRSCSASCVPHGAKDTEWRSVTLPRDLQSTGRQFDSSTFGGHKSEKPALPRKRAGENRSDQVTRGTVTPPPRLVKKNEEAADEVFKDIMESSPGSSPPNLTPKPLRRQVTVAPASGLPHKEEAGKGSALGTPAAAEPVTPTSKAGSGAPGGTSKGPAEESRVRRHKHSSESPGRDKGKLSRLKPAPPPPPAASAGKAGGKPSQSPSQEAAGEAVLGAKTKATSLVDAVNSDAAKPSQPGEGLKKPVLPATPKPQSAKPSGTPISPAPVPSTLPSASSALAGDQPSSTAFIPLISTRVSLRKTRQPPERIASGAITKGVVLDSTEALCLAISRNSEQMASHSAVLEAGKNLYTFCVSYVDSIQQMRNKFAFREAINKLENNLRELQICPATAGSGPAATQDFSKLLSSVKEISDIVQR
Target sequence (Q13671 whole entry, looked up): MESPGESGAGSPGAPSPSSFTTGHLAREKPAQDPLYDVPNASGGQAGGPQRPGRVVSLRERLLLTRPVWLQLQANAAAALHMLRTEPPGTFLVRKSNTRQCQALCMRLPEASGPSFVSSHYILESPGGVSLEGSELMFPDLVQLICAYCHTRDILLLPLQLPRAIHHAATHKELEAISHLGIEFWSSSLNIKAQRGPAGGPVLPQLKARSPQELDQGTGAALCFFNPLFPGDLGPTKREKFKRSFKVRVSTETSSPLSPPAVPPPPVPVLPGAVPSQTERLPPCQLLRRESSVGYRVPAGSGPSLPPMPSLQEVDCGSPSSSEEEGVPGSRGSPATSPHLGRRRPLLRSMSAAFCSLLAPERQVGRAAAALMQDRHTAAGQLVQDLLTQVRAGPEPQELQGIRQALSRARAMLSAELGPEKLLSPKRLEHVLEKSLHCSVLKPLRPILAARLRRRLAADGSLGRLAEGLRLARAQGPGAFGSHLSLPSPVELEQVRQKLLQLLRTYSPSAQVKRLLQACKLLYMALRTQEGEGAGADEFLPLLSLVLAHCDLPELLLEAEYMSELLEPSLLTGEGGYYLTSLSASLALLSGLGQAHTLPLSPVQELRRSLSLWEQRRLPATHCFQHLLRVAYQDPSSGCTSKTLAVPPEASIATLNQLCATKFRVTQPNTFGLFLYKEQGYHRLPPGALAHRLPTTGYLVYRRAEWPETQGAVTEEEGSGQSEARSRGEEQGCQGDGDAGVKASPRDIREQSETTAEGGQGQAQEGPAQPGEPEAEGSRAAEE
Neddyl block: inhibitors of cullin neddylation, primary screen, biochemical, TR-FRET, uHTS, NAE and Ubc12; calls only at 25 µM; actives 0.58% (n = 360,000); AID 651699, 2012; in the data active means inhibition above about 36%
UHRF1 MBD2 ctr: UHRF1 methylated DNA binding inhibitors, primary screen, counter-screen for MBD2 inhibitor project, biochemical, TR-FRET, human UHRF1, single concentration. inhibition, % at 4.4 µM. AID 687016, 2013. UHRF1 binding to methylated oligo. E3 ubiquitin-protein ligase UHRF1 (Homo sapiens), Q96T88. actives 0.75% (n = 370,000); in the data active means inhibition above about 21%;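 further: UHRF1 SRA domain binding a hemimethylated CpG hairpin DNA probe; 0% = median of test compound wells and 100% = reference inhibitor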
MBD2 inh: inhibitors of MBD2 binding to methylated DNA, primary screen, biochemical, TR-FRET, DNA-binding domain, human; Methyl-CpG-binding domain protein 2 (Homo sapiens), Q9UBB5; MBD2 binding to methylated oligonucleotide; inhibition, % at 4.4 µM; actives 0.31% (n = 370,000); AID 686964, 2013; in the data active means inhibition above about 13%
proKLK7 act: proKLK7 zymogen activators, primary screen, biochemical, fluorescence intensity | Kallikrein-7 (Homo sapiens), P49862 | purified proKLK7, EDANS-DABCYL substrate fluorescence; 100% is mature enzyme control, 0% vehicle | activation, % at 7 µM | actives 0.9% (n = 370,000) | AID 652039, 2013;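 active means activation above the mean of all tested compounds plus 3 SD, computed per campaign excluding outliers beyond control limits, cut at about 13% in these data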
LEDGF integ inh: blockers of LEDGF/p75-dependent integrase strand transfer – biochemical, TR-FRET, high throughput, primary screen. HIV-1 integrase (with human LEDGF/p75). TR-FRET IN-LEDGF/p75 DNA integration, Eu/Cy5. inhibition, % at 3.7 µM. actives 0.64% (n = 370,000). AID 743269, 2014;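 active means inhibition above the screen-wide mean plus 3 SD, cut at about 13% in these data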;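 further: signal is the Cy5 over europium emission ratio at 671 and 618 nm; 0% = plate median of compound wells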
Rin1 Abl conf: Rin1-Abl binding inhibitor retest, confirmation, biochemical, TR-FRET. shares compounds with Rin1-Abl PPI inh. purified proteins. inhibition, % at 7.35 µM. actives 49% (n = 1,300). AID 602124, 2011; in the data active means inhibition above about 6.5%
GFP quencher: GFP fluorescence inhibitors and quenchers, artefact control for Rin1-Abl interaction inhibitor project, biochemical; shares compounds with Rin1-Abl PPI inh; inhibitors/quenchers counterscreen; inhibition, % at 6.75 µM; actives 8.5% (n = 1,300); AID 602125, 2011; in the data active means inhibition above about 6.5%;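 further: ABL1-eGFP fusion protein alone without its partner RIN1-SBP; 0% = protein with vehicle and 100% = wells lacking protein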
GFP quench dose: GFP fluorescence inhibitors and quenchers, dose response, artefact control for Rin1-Abl interaction inhibitor project, biochemical. shares compounds with Rin1-Abl PPI inh. 230 tested, under 10 active. IC50, µM. AID 602182, 2012. GFP fluorescence interference/quenching counterscreen; call rule not given here;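 further: ABL1-eGFP fusion protein alone without its RIN1 binding partner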
UHRF1 ctr MBD2: UHRF1 methylated DNA binding inhibitors, counter-screen for MBD2 inhibitor project, biochemical, TR-FRET, human UHRF1; shares compounds with MBD2 inh; UHRF1 binding to methylated oligonucleotide; inhibition, % at 4.4 µM; actives 25% (n = 1,000); AID 720530, 2013; in the data active means inhibition above about 21%;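 further: UHRF1 SRA domain binding a labeled hemimethylated CpG hairpin DNA; 0% = vehicle only and 100% = reference inhibitor with vehicle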
MBD2 confirm: inhibitors of MBD2 binding to methylated DNA, confirmation, biochemical, TR-FRET, DNA-binding domain, human; inhibition, % at 4.4 µM; TR-FRET MBD2-DBD binding to methylated oligonucleotide; AID 720531, 2013; actives 26% (n = 1,000); shares compounds with MBD2 inh
IN multimer act: HIV-1 IN multimer formation enhancers, counter-screen for LEDGF/p75 integration inhibitor project, biochemical, TR-FRET. shares compounds with LEDGF integ inh. TR-FRET HIV-1 integrase multimerization. activation, % at 7.7 µM. actives 17% (n = 2,000). AID 1053131, 2014; in the data active means activation above about 8.9%
TRFRET interf: TR-FRET optical interference artefacts, confirmation, artefact control for LEDGF/p75-dependent integration inhibitor project, biochemical, HIV-1 IN multimerization; shares compounds with LEDGF integ inh; TR-FRET optical interference counterscreen; inhibition, % at 7.7 µM; 2,000 tested, under 10 active;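 active means inhibition above the mean over all tested compounds plus 3 SD, which no compound reached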;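 further: 0% = integrase with antibodies and DMSO and 100% = antibodies without integrase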
IN-LEDGF confirm: inhibitors of HIV-1 IN-LEDGF/p75 DNA integration, confirmation, biochemical, TR-FRET. shares compounds with LEDGF integ inh. TR-FRET LEDGF/p75-dependent HIV-1 integration. inhibition, % at 3.7 µM. actives 36% (n = 2,000). AID 1053136, 2014
Numbers without * were called inactive; i = inactive; . = no result given. Only some compounds are listed: those with a hit (about 3.1% of all), similar ones and a draw of the others. Unless noted, no stated cut-off is given here; in the data, active means inhibition above about 14%; inactive means the rest.

SMILES	Rin1-Abl PPI inh	Neddyl block	UHRF1 MBD2 ctr	MBD2 inh	proKLK7 act	LEDGF integ inh	Rin1 Abl conf	GFP quencher	IN multimer act	TRFRET interf	IN-LEDGF confirm	others
COc1cc(O)c(C(C)=O)c(CC(=O)O)c1	20*	i	28*	10	0	31*	25*	5	33*	-118	59*	GFP quench dose=>67
O=C(Nc1ccc(F)cc1)OCc1cn(Cc2cccc(F)c2)nn1	.	.	4	0	0	-2	.	.	.	.	.
CCCSC1=N/C(=C\c2ccsc2)C(=O)S1	1	i	6	6	0	3	.	.	.	.	.
C=CCN=c1scc(-c2ccco2)n1/N=C/c1ccc(O)c(O)c1O	11*	i	0	-5	0	43*	6	7.3*	7	-37	30*
O=C(Nc1ccc(Cl)cc1)c1cncs1	-1	i	-1	1	1	5	.	.	.	.	.
CCCCNC(=O)CC1S/C(=N/N=C/c2ccc(OC)cc2)NC1=O (stereo not drawn)	-4	i	1	-4	1	1	.	.	.	.	.
COc1cc2c(cc1OC)CN(CC(=O)NC(=O)NC(C)(C)C)CC2	2	.	-1	-2	5	-3	.	.	.	.	.
Cc1[nH]c(=O)[nH]c1C(=O)CCCCC(=O)OCC(=O)Nc1ccccn1	90*	i	-3	2	-1	82*	97*	-1	0	-2	81*
Cc1nc2ccccc2c(=O)n1/N=C/c1ccc(O)c(O)c1O	27*	i	37*	27*	-1	61*	15*	23*	18*	-93	80*	UHRF1 ctr MBD2=3;MBD2 confirm=0
CCOC(=O)Cn1nc(-c2ccc(Cl)cc2)ccc1=O	-3	i	-4	3	-1	-1	.	.	.	.	.
Cn1c(=O)n(C/C=C/c2ccccc2)c(=O)c2c1nc1n2CCCN1Cc1ccccc1	2	i	-2	1	0	-2	.	.	.	.	.
COC(=O)C1CN(Cc2cn(Cc3ccccc3)nn2)CCS(=O)(=O)N1Cc1ccc(F)cc1 (stereo not drawn)	.	.	16	10	0	-2	.	.	.	.	.
O=C(CSc1n[nH]c(=O)n1-c1ccccc1)Nc1ccccc1	-2	i	-2	-6	0	2	.	.	.	.	.
COc1ccc2oc(C(=O)NCCc3ccccc3)c(C)c2c1	4	i	1	1	0	2	.	.	.	.	.
O=c1c(O)c(-c2ccc(O)c(O)c2)oc2cc(O)ccc12	23*	i	0	0	-334	79*	22*	2	39*	-198	92*	GFP quench dose=>68
CC1CCN(c2ccc(C(=O)O)cc2NS(=O)(=O)c2ccc(Cl)s2)CC1	.	.	7	3	0	-4	.	.	.	.	.
O=[N+]([O-])c1ccc(N/N=C/c2ccc(O)c(O)c2O)c(S(=O)(=O)N2CCOCC2)c1	14*	i	-2	-9	0	50*	9.5*	13*	3	-17	36*
CN1C[C@]2(C=C3CCCCC3n3c(=O)n(-c4ccccc4)c(=O)n32)N(C(=O)OCc2ccccc2)C1=NC(=O)c1ccccc1 (stereo partly drawn)	.	.	1	-6	1	4	.	.	.	.	.
CCOC(=O)CCCCC(=O)c1[nH]c(=O)[nH]c1CSc1nc(C)cc(=O)[nH]1	82*	i	0	5	1	35*	86*	0	4	-16	49*	GFP quench dose=>68
OC[C@H]1O[C@@H](c2nc(-c3ccc4[nH]ccc4c3)no2)[C@H](O)[C@@H](O)[C@H]1O	-2	i	-1	2	0	-1	.	.	.	.	.
Cc1cccc(N/N=C/c2ccc(O)c(O)c2O)c1	26*	i	7	7	1	70*	23*	13*	9.1*	-46	29*
O=C(O)c1ccc2nc(-c3ccco3)c(-c3ccco3)nc2c1	14*	i	93*	69*	6	86*	2	5	73*	-258	76*	UHRF1 ctr MBD2=73*;MBD2 confirm=23*
COc1ccc(/C=N/NC(=O)C(=O)Nc2ccccn2)cc1OC	-3	i	1	2	0	-1	.	.	.	.	.
CC1CCN(C(=O)c2[nH]cnc2C(=O)NC2CCN(C(=O)OC(C)(C)C)CC2)CC1	10*	i	2	4	0	17*	4	-1	-1	5	-1
CC1=NN(c2ccc(Cl)cc2)C(=O)C1C(c1ccccc1O)c1c(C)[nH]n(-c2ccc(Cl)cc2)c1=O (stereo not drawn)	1	i	.	.	.	.	.	.	.	.	.
CN=c1scc(C)n1/N=C/c1ccc(O)c(O)c1O	36*	i	5	4	0	57*	21*	20*	33*	-168	40*
